Measured values published in the supplement of paper PMC4166925.
± gives the standard deviation of the averaged measurements. The full ranking holds about 33,000 sequences; the median of “E-score (dimensionless, -0.5 to 0.5)” is about -0.046, and the highest 2% start at about 0.36. This excerpt belongs to a sample that is enriched for the highest values.

Tested on: T1, SpTbr T-box DNA-binding domain (GST fusion)
T1 sequence: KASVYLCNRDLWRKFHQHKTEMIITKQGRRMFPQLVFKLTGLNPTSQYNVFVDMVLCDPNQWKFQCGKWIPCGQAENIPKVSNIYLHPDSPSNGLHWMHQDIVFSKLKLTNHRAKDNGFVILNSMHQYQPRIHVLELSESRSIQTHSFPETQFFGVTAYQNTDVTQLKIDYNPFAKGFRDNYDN
Experiment: PBM E-score of 8-mer (E-score (dimensionless, -0.5 to 0.5)); Tbr is Tbrain of the sea star Patiria miniata (Pm) or the sea urchin Strongylocentrotus purpuratus (Sp); higher = stronger binding preference
Settings: the construct has about 5 more residues each side
Experimental: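 Universal protein-binding microarray (Agilent AMADID 016060, 60-bp probes with a 35-bp variable region) incubated with 200 nM GST-fused Strongylocentrotus purpuratus Tbr T-box DNA-binding domain (residues 362-554) in PBS pH 7.5. Scored for every ungapped 8-mer (given with its reverse complement) as E-score (range -0.5 to 0.5; >0.45 counts as bound) and Z-score of median probe intensity. Two replicate arrays (datasets 1 and 2).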
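Note: protein at 200 nM in PBS on universal double-stranded arrays.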

| Sequence | PBM E-score of 8-mer |
| --- | --- |
| ACGTGTCG | 0.362 ± 0.015 |
| CACAAACC | -0.19 ± 0.028 |
| GGTGGGGA | 0.248 ± 0.033 |
| ACAGTGTC | 0.213 ± 0.0024 |
| ATTATAGG | -0.255 ± 0.027 |
| CGAGATAC | -0.0218 ± 0.054 |
| AGGGTGCG | 0.402 ± 0.01 |
| GCCTGCAC | -0.0663 ± 0.051 |
| AAGTTTGA | -0.0385 ± 0.021 |
| ACCTCACG | 0.239 ± 0.005 |
| ACGCGAGA | 0.219 ± 0.016 |
| CCTCGCGA | 0.306 ± 0.0057 |
| AGCGAACG | 0.0538 ± 0.025 |
| AGGTGCTG | 0.4215 ± 0.0039 |
| ACGGTTAC | -0.0916 ± 0.0079 |
| CAGGTGCA | 0.265 ± 0.028 |
| ATTACTTA | -0.154 ± 0.05 |
| TCACACCA | 0.4853 ± 0.0026 |
| GTGCCAAA | 0.403 ± 0.0099 |
| CTTCACAC | 0.4852 ± 0.00088 |
| ACCTGTAA | 0.154 ± 0.021 |
| AAGACCTT | -0.259 ± 0.0063 |
| ACCACACA | 0.248 ± 0.037 |
| AGGTCGAC | -0.00677 ± 0.036 |
| CAAGTGGG | 0.265 ± 0.022 |

| Sequence | PBM E-score of 8-mer |
| --- | --- |
| CGCGAACG | 0.422 ± 0.013 |
| AAGGTTAG | -0.0571 ± 0.0011 |
| AGTAGGAG | -0.00869 ± 0.02 |
| AACTGTTG | 0.241 ± 0.017 |
| CCTGCTAA | 0.269 ± 0.031 |
| ATTCTCAC | 0.415 ± 0.015 |
| ACTGGGCT | -0.25 ± 0.058 |
| CGGACAAA | -0.0576 ± 0.039 |
| AGTGTTTA | 0.245 ± 0.062 |
| CGACTGCA | -0.155 ± 0.0016 |
| AAATTCTG | -0.136 ± 0.06 |
| CCTTCCGC | 0.168 ± 0.062 |
| GCCACCTA | 0.285 ± 0.036 |
| CCTTCACC | 0.14 ± 0.013 |
| AGCAGGTC | -0.0223 ± 0.011 |
| ACAATGCG | 0.222 ± 0.025 |
| TCATCTCA | 0.0482 ± 0.019 |
| GTGAGAGA | 0.339 ± 0.0054 |
| AGGTGCCA | 0.46212 ± 0.00034 |
| CTCGCATC | 0.129 ± 0.052 |
| ACTGCGAT | 0.117 ± 0.0014 |
| ACATGGGG | -0.06449 ± 0.00059 |
| GCTGATCA | 0.179 ± 0.059 |
| CGATTTTA | -0.151 ± 0.033 |
| ACGTTCAC | 0.369 ± 0.0053 |

| Sequence | PBM E-score of 8-mer |
| --- | --- |
| GAGTGTAA | 0.235 ± 0.04 |
| GATGTCCA | -0.22 ± 0.056 |
| GTTGTGAA | 0.4 ± 0.015 |
| AGGGGGAT | -0.262 ± 0.033 |
| ATTCGCAG | 0.33 ± 0.013 |
| GGACAACA | 0.0909 ± 0.012 |
| AACACGAT | 0.291 ± 0.022 |
| CAGTGTTC | 0.0165 ± 0.024 |
| ACAGAGGG | -0.118 ± 0.029 |
| AGGTGAGG | 0.4113 ± 0.0021 |
| CACAGGTA | 0.141 ± 0.0043 |
| ACGATCTC | 0.0369 ± 0.034 |
| GAGGTGAA | 0.198 ± 0.0028 |
| GGCCACTA | -0.0216 ± 0.031 |
| CGCACCGA | 0.0672 ± 0.045 |
| ATGTTGGA | -0.0349 ± 0.065 |
| AACACCCC | 0.39126 ± 9.9e-05 |
| GGTGAGGA | 0.384 ± 0.0073 |
| ACTCATAA | -0.0942 ± 0.0043 |
| TCCGCGAA | 0.2876 ± 0.00083 |
| CAGCTCGG | -0.132 ± 0.057 |
| AAGGGTGA | 0.136 ± 0.04 |
| GATCACAA | 0.251 ± 0.0097 |
| AGGTGCGG | 0.429 ± 0.025 |
| CACCTAGA | 0.294 ± 0.073 |

| Sequence | PBM E-score of 8-mer |
| --- | --- |
| CAGTGCGG | 0.107 ± 0.0036 |
| AGTTAACG | 0.127 ± 0.006 |
| CCCACACC | 0.438 ± 0.033 |
| CCAGTCAC | 0.0388 ± 0.0065 |
| TAAGAGCA | -0.252 ± 0.049 |
| CTTCTCAA | 0.0891 ± 0.045 |
| TAGGCGAA | 0.0827 ± 0.01 |
| GTAGATAA | -0.151 ± 0.039 |
| CCATAAGG | -0.0717 ± 0.0012 |
| TAGACAGA | -0.0941 ± 0.02 |
| CTCACCAC | 0.218 ± 0.037 |
| ATTCTACA | -0.0365 ± 0.019 |
| ATCACCCG | 0.12 ± 0.057 |
| GGCGCTAA | 0.4 ± 0.035 |
| GCTTATCC | 0.125 ± 0.027 |
| ATTTCACA | 0.4303 ± 0.0022 |
| CTACTGTC | 0.1 ± 0.024 |
| ATACTTGC | 0.0754 ± 0.026 |
| AGGCGTTA | 0.434 ± 0.018 |
| ATCTTCAC | 0.267 ± 0.02 |
| CTTAGCAC | 0.364 ± 0.0057 |
| AAGCGCGA | 0.369 ± 0.007 |
| ACACGTGT | 0.395 ± 0.0082 |
| ACGCCTCT | 0.30412 ± 0.00015 |
| GAGGTGGC | 0.3855 ± 0.0037 |

| Sequence | PBM E-score of 8-mer |
| --- | --- |
| CAGGTCGC | 0.225 ± 0.038 |
| CCCCTCGG | -0.255 ± 0.051 |
| GACATTGC | 0.0656 ± 0.018 |
| ACAGTGTG | 0.338 ± 0.011 |
| GTGAGAAC | 0.4469 ± 0.0042 |
| ACACCTAA | 0.4637 ± 0.0015 |
| ATCACCTA | 0.321 ± 0.065 |
| AATGGCTA | -0.134 ± 0.02 |
| ACACCTAC | 0.462 ± 0.0061 |
| GCGCGTCA | 0.265 ± 0.028 |
| ATAGCACC | 0.387 ± 0.011 |
| CGCCCGTC | 0.0569 ± 0.029 |
| TCTGAGAA | -0.238 ± 0.12 |
| GAGTGTAC | -0.0659 ± 0.019 |
| CCTGTGAG | 0.24582 ± 4.2e-05 |
| GGTCTCAA | -0.0536 ± 0.098 |
| ACACATTC | 0.38 ± 0.022 |
| GCGGGTGA | 0.261 ± 0.03 |
| CCGTACAA | -0.197 ± 0.0048 |
| GCACCTCC | 0.396 ± 0.013 |
| AACGAGCG | 0.0213 ± 0.0072 |
| AGAAGTGA | 0.289 ± 0.014 |
| AAGAGGTA | -0.272 ± 0.035 |
| GCTGTGAC | 0.161 ± 0.042 |
| ATTAAGAA | -0.254 ± 0.043 |

| Sequence | PBM E-score of 8-mer |
| --- | --- |
| TCGCAAAA | 0.132 ± 0.0091 |
| CAGCATGA | -0.154 ± 0.015 |
| GTCACACA | 0.409 ± 0.03 |
| AGACACAT | 0.229 ± 0.0028 |
| CAGTGTTA | 0.31 ± 0.028 |
| AGGGACTA | -0.1367 ± 0.00023 |
| ATTAACAC | 0.45 ± 0.015 |
| CATGTGTC | 0.3458 ± 0.0021 |
| TCTCAAAA | -0.176 ± 0.025 |
| GGTACCAA | -0.0861 ± 0.086 |
| AACCTCTC | -0.0774 ± 0.028 |
| ATGCCAAC | 0.124 ± 0.0029 |
| GCCAATCC | -0.0232 ± 0.048 |
| CCTAGGCC | -0.0372 ± 0.013 |
| GGGGTCGA | -0.0352 ± 0.02 |
| ACTCACCA | -0.0326 ± 0.014 |
| TGTTTCAA | -0.0693 ± 0.047 |
| AAGTGGTG | 0.205 ± 0.007 |
| CCCGCACC | 0.311 ± 0.036 |
| CAACCTGC | 0.149 ± 0.015 |
| CGGTGCGA | 0.339 ± 0.0046 |
| CGCGAAAG | 0.387 ± 0.015 |
| GAATCGTA | -0.0254 ± 0.00061 |
| CGAGGGCC | -0.127 ± 0.057 |
| AACACCGA | 0.228 ± 0.03 |

| Sequence | PBM E-score of 8-mer |
| --- | --- |
| GGCGTGAA | 0.473 ± 0.0057 |
| ACACTCTA | 0.325 ± 0.017 |
| ACACTTCG | 0.409 ± 0.0085 |
| AAGTGACA | 0.427 ± 0.013 |
| CCTGTCAA | 0.328 ± 0.025 |
| CCGCTACC | 0.162 ± 0.04 |
| GCATCCCA | -0.16 ± 0.063 |
| ATGTGTTA | 0.444 ± 0.015 |
| TGTGTTAA | 0.407 ± 0.011 |
| AGTTGTTA | 0.369 ± 0.04 |
| CACACAGG | 0.244 ± 0.0081 |
| GCACACAC | 0.294 ± 0.035 |
| ACGTTCAG | -0.122 ± 0.029 |
| ACCTGGTA | -0.0333 ± 0.028 |
| CCTAGCAC | 0.257 ± 0.016 |
| CAGTGACA | 0.329 ± 0.0062 |
| GCTGAGAA | 0.26 ± 0.048 |
| GCATGCTA | 0.00793 ± 0.094 |
| GGACTTGA | -0.12 ± 0.047 |
| CGCAGAGA | -0.217 ± 0.082 |
| TATATCAA | -0.174 ± 0.03 |
| AGGTGTCG | 0.486 ± 0.008 |
